One test concerns Klebsiella pneumoniae. The note with it: Concentration 32 ug.mL-1, ASSAY_TEST Inhibition of Bacterial Growth, detection method Absorption (OD600), MEDIA CAMHB, plate type 384well, NBS, CORNING #3640, time 18 hr.
A further test deals with Candida albicans. The following applies: 32 ug/mL.
For the next test, the system named is Cryptococcus neoformans. The note with it: Concentration 32 ug.mL-1; ASSAY_TEST Inhibition of Fungal Growth; detection method Resazurin; Absorption (OD600-OD570); plate type 384well; NBS; CORNING #3640. (In general: Alamar Blue is a resazurin reagent that responds to reducing activity.)

Among the data in ChEMBL document CHEMBL4513151, “CO-ADD screening of Institut Català d'Investigació Química (Spain) compounds” are Inhibition values, retold here.

Where “and” joins values, the source holds several entries; their conditions need not be identical. Equal values may be shown once. Results with a measured potency or affinity are listed apart.

Take `C=C1CC(COCc2ccc(OC)cc2)(COCc2ccc(OC)cc2)C[C@@H]1[C@@H](Nc1ccc(Br)cc1)c1ccccc1`: the figures for the Inhibition with Klebsiella pneumoniae, in the test with Candida albicans and in the test on Cryptococcus neoformans were 3.98%, -6.97% and -42.12%, respectively.
The matching figures for `C[C@@H]1CC(=O)C=C2C(=O)[C@@H]3[C@@H](C3(C)C)[C@]21C`: 18.57%, -0.58% and -14.72%.
With `C[C@]12CC[C@@](C3CC3)(O1)[C@H]1C=C[C@H](OC(=O)c3ccccc3)[C@H]12`, the Inhibition (as a rule, the relative decrease from the control value, in per cent) was 19.23% and 15.4% in the test on Klebsiella pneumoniae (32 ug/mL); 3.68% and 4.72% in the test with Candida albicans.
Turning to `C[C@]12CC[C@@](c3ccc4ccccc4c3)(O1)[C@H]1C=C[C@H](OC(=O)c3ccccc3)[C@H]12`, the Inhibition in the test on Klebsiella pneumoniae was 30.93%; in the test on Candida albicans, 2.97%; in the test with Cryptococcus neoformans it was -55.94%.
Regarding `C=C1CC2(COC(C)(C)OC2)C[C@@H]1[C@@H](Nc1ccc(Br)cc1)c1ccccc1`, the Inhibition in the test with Klebsiella pneumoniae is 31.4%; with Candida albicans, 6.45%; with Cryptococcus neoformans it was -62.96%.
